Bioassay records as filed in PubChem BioAssay.
The list is not random: actives were taken first. Their share in the collection is about 17%.
HT1080 IDH1KD tx – qHTS for induction of synthetic lethality in tumor cells producing 2HG: qHTS for the HT-1080-IDH1KD cell line | Potency, µM (top dose mostly 46.1 µM), hits mostly cytotoxic | HT-1080 IDH1 knockdown viability, ATP luminescence, 48 h | 360,000 tested, 2% active
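Using the IDH1-knockdown HT-1080 line run in the same batch and compound series as the NT line, viability after 48 h at 37 °C was determined by CellTiter-Glo luminescence and expressed as % activity.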
TDP1 cell noCPT – qHTS for Inhibitors of human tyrosyl-DNA phosphodiesterase 1 (TDP1): qHTS in cells in absence of CPT; DT40 Tdp1-/- hTDP1 cells, no CPT, ATP luminescence, 48 h; Potency, µM (highest dose often 46.2 µM), actives largely listed as inhibitors; 420,000 tested, 15% active; also: nearly all actives have a fitted effect of over 55% in size
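Luminescent ATP content (CellTiter-Glo) served as the growth readout. Knockout chicken DT40 cells expressing human TDP1 were exposed to compounds without camptothecin for a minimum 48 hr at 37 °C.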
HepG2 tox – qHTS for Inhibitors of TGF-b: Cytotox Counterscreen; 410,000 tested, 0.76% active; HepG2 CAGA-GFP viability, ATP luminescence, 18 h; AID 588856, 2011; Potency, µM (doses to about 46.1 µM), actives largely listed as cytotoxic
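HepG2 CAGA-GFP cells (1000/well, DMEM with 1% FBS) received compound, then TGF-beta at 500 pg/mL final, and were incubated 18 hours at 37 degrees C. Viability was read by CellTiter-Glo luminescence. Media-only wells were set as complete cell-killing and DMSO as no toxicity.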
TDP1 cell CPT – qHTS for Inhibitors of human tyrosyl-DNA phosphodiesterase 1 (TDP1): qHTS in cells in presence of CPT; AID 686979, 2013; Potency, µM (top dose mostly 46.2 µM), most hits filed as inhibitors; chicken DT40 Tdp1-/-;hTDP1 cells + 20 nM CPT, ATP luminescence, 48 h; 420,000 tested, 12% active; also: nearly all actives have a fitted effect of over 55% in size
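Chicken DT40 Tdp1-/- cells stably complemented with human TDP1 were seeded at 400 cells/well in medium containing 20 nM camptothecin, exposed to pin-transferred compounds, and grown at 37 °C for at least 48 hr. Viability was read as ATP luminescence.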
HT1080NT lethal – qHTS for induction of synthetic lethality in tumor cells producing 2HG: qHTS for the HT-1080-NT fibrosarcoma cell line | 360,000 tested, 1.6% active | Potency, µM (top dose mostly 46.1 µM), actives largely listed as cytotoxic | HT-1080-NT fibrosarcoma viability, CellTiter-Glo ATP luminescence, 48 h;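 also: NT is the 2HG producing partner of a matched IDH1 knockdown line; nearly all actives have a fitted effect of over 55% in size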
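HT-1080-NT; 750 cells/well; 5% FBS RPMI; 48 h compound, 37 degrees C; CellTiter-Glo luminescence; curve fitting and curve-class assignment.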
TGFb SMAD3 inh – qHTS for Inhibitors of TGF-b; Potency, µM (top dose mostly 46.1 µM), most hits filed as inhibitors; AID 588855, 2011; HepG2 CAGA-GFP TGF-b/SMAD3 reporter, GFP fluorescence, 18 h; TGF-beta stimulated, 500 pg/mL final; 410,000 tested, 1.2% active; also: nearly all actives have a fitted effect of over 65% in size
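HEPG2 CAGA-GFP, 1000 cells/well; 2 h settle, 37 C; cpd via pin tool; TGF-b 500 pg/mL final; 18 h, 37 C; GFP imaging ex488/em500-530; %Activity normalised to -TGF-b and +DMSO controls; CRC fit, curve class.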
Of the large screens only hits and unclear results are named; the others gave an inactive call. Calls follow the shape of the dose curve; as a rule, active = well fitted curve in the direction sought with a large enough effect; inconclusive = small, poorly fitted or top-dose-only effect, or another doubt; inactive = no such curve, though single readings can be large; an effect the other way counts as inactive or inconclusive.

COc1ccc(CNC(=O)C(=O)NCCC2CCCCN2S(=O)(=O)c2ccccc2)cc1 (stereo unspecified)	TDP1 cell noCPT inconclusive, TDP1 cell CPT inconclusive
C[N+](C)(CC#Cc1ccccc1)CC(=O)c1ccccc1	TDP1 cell noCPT 16.4µM, TDP1 cell CPT 18.4µM
CCOc1[nH]n(-c2ccccc2)c(=O)c1C=Nc1ccccc1	HT1080 IDH1KD tx inconclusive, TDP1 cell noCPT 5.8µM, TDP1 cell CPT 6.5µM, HT1080NT lethal inconclusive
CC1CC(C)CN(C(C(=O)NC2CCCCC2)c2cc3ccccc3o2)C1 (stereo unspecified)	HT1080 IDH1KD tx inconclusive, TDP1 cell noCPT 26µM, TDP1 cell CPT inconclusive, HT1080NT lethal inconclusive, TGFb SMAD3 inh 16µM
CCCN(CC(=O)Nc1ccccc1C)C(=O)c1ccc(S(=O)(=O)N2CCCCCC2)cc1	none
COc1ccc(S(=O)(=O)N2CCOCC2)cc1NC(=O)CCNC(=O)c1ccc(Cl)cc1	HT1080 IDH1KD tx inconclusive, HT1080NT lethal 21µM
COc1cc(C(=O)OCC2CC(c3ccccc3)=NO2)cc(OC)c1OC (stereo unspecified)	TDP1 cell noCPT inconclusive
O=C(NCC1CCCCC1)C1(CC2CC(c3ccc(Cl)cc3)=NO2)CCNCC1 (stereo unspecified)	TDP1 cell noCPT 18.4µM, TDP1 cell CPT 23.1µM, HT1080NT lethal inconclusive, TGFb SMAD3 inh inconclusive
Cc1cc2c(NCC(C)O)ncnc2s1 (stereo unspecified)	TGFb SMAD3 inh inconclusive
COc1cc(C(CC(=O)N2CCCC2)c2c(OC)cc(OC)c3ccc(=O)oc23)cc(OC)c1OC (stereo unspecified)	none
CCOc1ccc(CCNC(=O)CS(=O)(=O)Cc2nc(-c3ccc(OC)cc3)oc2C)cc1	TDP1 cell noCPT inconclusive, TGFb SMAD3 inh inconclusive
CSCCC(N=C(NS(=O)(=O)c1ccc(Br)cc1)c1ccccc1)C(=O)O (stereo unspecified)	HT1080NT lethal inconclusive
O=C(CN1C(=O)NC(c2ccccc2)(c2ccccc2)C1=O)NCC(=O)Nc1ccc(F)cc1	TDP1 cell CPT inconclusive
CCN(CC)S(=O)(=O)c1cccc(-c2nnc(SCc3ncc(-c4ccccc4)o3)n2C)c1	TDP1 cell noCPT 18µM, TDP1 cell CPT inconclusive
CN1CCc2nc(SCc3ccc(C(C)(C)C)cc3)c(C#N)cc2C1	HT1080 IDH1KD tx 11µM, TDP1 cell noCPT inconclusive, TDP1 cell CPT 23µM, HT1080NT lethal inconclusive
COc1ccc(CCN2C(=O)N(c3ccc(C)cc3)C(=O)C2CC(=O)Nc2ccc(F)cc2)cc1 (stereo unspecified)	TDP1 cell noCPT 21µM, TDP1 cell CPT inconclusive, TGFb SMAD3 inh inconclusive (no result: HT1080 IDH1KD tx, HT1080NT lethal)
O=C(CNC(=O)c1ccccc1Cl)N/N=C/c1ccc2c(c1)OCO2	HT1080 IDH1KD tx inconclusive, TDP1 cell noCPT inconclusive, TDP1 cell CPT inconclusive
CC(C)OC(=O)CSc1nc(N)c(C#N)cc1C#N	TDP1 cell noCPT inconclusive
COc1ccc(OC[C@@H](O)CNC(=O)c2cccc3c2C(=O)c2ccc(-c4ccc(F)cc4OCc4ccccc4)cc2S3(=O)=O)cc1	TDP1 cell noCPT 10µM, TDP1 cell CPT 7.3µM
Cc1cc(C)c2[nH]c(=O)c(CN(CC3CCCO3)S(=O)(=O)c3ccc4c(c3)OCCO4)cc2c1 (stereo unspecified)	TDP1 cell noCPT 23µM, TDP1 cell CPT inconclusive
CSc1ncccc1C(=O)Nc1nccs1	none
CC(=O)c1ccc(NC(=O)CSc2ccc(-c3sc(C)nc3C)nn2)cc1	TDP1 cell noCPT inconclusive, TDP1 cell CPT 13µM
Cc1ccnc(N=O)c1	none
O=C(CSCc1ccccc1)N/N=C/c1ccc(OCC(=O)N2CCCCC2)cc1	none
CCOc1cc(NC(=O)c2ccccn2)c(OCC)cc1NC(=O)CC(C)C	TDP1 cell noCPT 8.2µM, TDP1 cell CPT 13µM, TGFb SMAD3 inh inconclusive
COC(=O)Nc1ccc(S(=O)(=O)NNC(=O)c2c(O)c3ccccc3[nH]c2=O)cc1	TDP1 cell noCPT 23µM, TDP1 cell CPT inconclusive
COC(=O)CC(NC(=O)Nc1ccccc1F)c1ccc2c(c1)OCO2 (stereo unspecified)	none
COCCN1CC(=O)N(c2cccc(C)c2C)C(c2ccc(Cl)cc2)C1=O (stereo unspecified)	none
CC1CCN(S(=O)(=O)c2ccc3nc(NCc4ccc(F)cc4)ccc3c2)CC1	TDP1 cell noCPT 13µM, TDP1 cell CPT 13µM, TGFb SMAD3 inh 13µM (no result: HT1080 IDH1KD tx, HT1080NT lethal)
CC(C)c1ccc(N(CC(=O)N2CCN(Cc3ccccc3)CC2)S(C)(=O)=O)cc1	TDP1 cell noCPT inconclusive
COc1ccc(NC(=O)C2Cc3c(-c4cccc(NC(C)=O)c4)ccnc3O2)cn1 (stereo unspecified)	HT1080 IDH1KD tx inconclusive, TDP1 cell noCPT 1.84µM, TDP1 cell CPT 2.59µM, HT1080NT lethal inconclusive, TGFb SMAD3 inh inconclusive
C/C(=N\NC(=O)c1ccc(Cl)c(Cl)c1)c1ccc(Br)s1	TDP1 cell noCPT 1.5µM, TDP1 cell CPT 1.5µM
O=C(CCc1ccccc1Cl)NC1CCCN(c2ccc(C(F)(F)F)cn2)C1 (stereo unspecified)	TDP1 cell CPT inconclusive
COc1ccc(N(C(=O)c2snc(C(N)=O)c2N)C(C(=O)NC2CCCC2)c2cc(OC)ccc2OC)c(OC)c1 (stereo unspecified)	TDP1 cell noCPT 29.1µM, TDP1 cell CPT 23.1µM
CC(C)CC(CO)N1CCN(C(=O)c2cccc(Cl)c2)CCC1=O (stereo unspecified)	HT1080NT lethal inconclusive
COc1cc(C(=O)NCC(c2cccnc2)N2CCN(c3ccc(F)cc3)CC2)cc(OC)c1OC (stereo unspecified)	TDP1 cell noCPT 21µM, TDP1 cell CPT inconclusive
Cc1ccccc1N1C(=O)C(Oc2ccc(Cl)cc2)C1CNCCCOC(C)C (stereo unspecified)	HT1080 IDH1KD tx 16µM, TDP1 cell noCPT 26µM, TDP1 cell CPT inconclusive, HT1080NT lethal 16µM, TGFb SMAD3 inh inconclusive
